# Assay results published in the supplement of paper PMC7057948, “A genome-wide approach for identification and characterisation of metabolite-inducible systems” (Nature Communications, 2020).
# Tests used:
# Settings in all cases: inducer concentration 5 mM; 6 h; Cupriavidus necator H16; minimal medium + 0.4% gluconate
# [1] = test system: AcoR/P_H16_RS19445 acetoin biosensor (pEH052); test: relative induction of RFP reporter vs primary effector (background-corrected); higher = stronger activation of the biosensor
# Procedure: (§1)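 C. necator H16 strains, each carrying one of 21 transcription factor/inducible promoter–mRFP biosensor plasmids, were grown in minimal medium in 96-well plates (robotic platform). Each was exposed to 46 structurally or metabolically related compounds at 5 mM at 30 °C. OD-normalised RFP fluorescence was read 6 h later and expressed as relative induction (%) = 100 × (FL compound − FL uninduced)/(FL primary inducer − FL uninduced); mean of n=4.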
# [2] = test system: AraC/P_araBAD L-arabinose biosensor (pEH176); test: as above
# Procedure: as §1
# [3] = test system: BenM/P_H16_RS09790 benzoate biosensor (pEH148); test: as above
# Procedure: as §1
# [4] = test system: FdsR/P_H16_RS03165 formate biosensor (pEH134); test: as above
# Procedure: as §1
# [5] = test system: GabR/P_H16_RS23655 GABA biosensor (pEH256); test: as above
# Procedure: as §1
# [6] = test system: HpdR/P_H16_RS18295 3-hydroxypropanoate biosensor (pEH010); test: as above
# Procedure: as §1
# [7] = test system: KynR/P_H16_RS14030 L-kynurenine biosensor (pEH136); test: as above
# Procedure: as §1
# [8] = test system: NahR/P_H16_RS08125 salicylate biosensor (pEH042); test: as above
# Procedure: as §1
# [9] = test system: OapR/P_H16_RS01330 beta-alanine biosensor (pEH147); test: as above
# Procedure: as §1
# [10] = test system: PcaQ/P_H16_RS30145 3,4-dihydroxybenzoate biosensor (pEH161); test: as above
# Procedure: as §1
# [11] = test system: PhgR/P_H16_RS05530 phenylglyoxylate biosensor (pEH155); test: as above
# Procedure: as §1
# [12] = test system: PhhR/P_H16_RS18365 L-phenylalanine biosensor (pEH137); test: as above
# Procedure: as §1
# [13] = test system: SauR/P_H16_RS13695 sulfonatoacetate biosensor (pEH157); test: as above
# Procedure: as §1
# [14] = test system: TtdR/P_H16_RS10665 tartrate biosensor (pEH083); test: as above
# Procedure: as §1
# [15] = test system: XdhR/P_H16_RS05055 xanthine biosensor (pEH154); test: as above
# Procedure: as §1
# [16] = test system: heterologous inducible system pEH002 (rhamnose/acrylate/cumate/itaconate set); test: as above
# Procedure: as §1
# [17] = test system: heterologous inducible system pEH020 (rhamnose/acrylate/cumate/itaconate set); test: as above
# Procedure: as §1
# [18] = test system: heterologous inducible system pEH040 (rhamnose/acrylate/cumate/itaconate set); test: as above
# Procedure: as §1
# [19] = test system: heterologous inducible system pEH086 (rhamnose/acrylate/cumate/itaconate set); test: as above
# Procedure: as §1
# [20] = test system: AcoR/P_H16_RS19445 acetoin biosensor (pEH052); test: relative induction of RFP reporter vs primary effector; higher = stronger activation
# Procedure: (§2)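 Orthogonality screen of 21 primary inducers against 21 transcription factor/inducible promoter–mRFP biosensors in C. necator H16 in minimal medium, robotic 96-well format, 5 mM inducer, 30 °C. OD-normalised RFP fluorescence was read 6 h later and expressed as relative induction (%) = 100 × (FL compound − FL uninduced)/(FL primary inducer − FL uninduced); mean of n=4. Cognate pairs (100% by definition) omitted.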
# [21] = test system: AraC/P_araBAD L-arabinose biosensor (pEH176); test: as above
# Procedure: as §2
# [22] = test system: BadR/P_H16_RS27200 cyclohexanecarboxylate biosensor (pEH159); test: as above
# Procedure: as §2
# [23] = test system: BenM/P_H16_RS09790 benzoate biosensor (pEH148); test: as above
# Procedure: as §2
# [24] = test system: FdsR/P_H16_RS03165 formate biosensor (pEH134); test: as above
# Procedure: as §2
# [25] = test system: GabR/P_H16_RS23655 GABA biosensor (pEH256); test: as above
# Procedure: as §2
# [26] = test system: HpdA/P_H16_RS24175 L-tyrosine biosensor (pEH158); test: as above
# Procedure: as §2
# [27] = test system: NahR/P_H16_RS08125 salicylate biosensor (pEH042); test: as above
# Procedure: as §2
# [28] = test system: OapR/P_H16_RS01330 beta-alanine biosensor (pEH147); test: as above
# Procedure: as §2
# [29] = test system: PcaQ/P_H16_RS30145 3,4-dihydroxybenzoate biosensor (pEH161); test: as above
# Procedure: as §2
# [30] = test system: PhgR/P_H16_RS05530 phenylglyoxylate biosensor (pEH155); test: as above
# Procedure: as §2
# [31] = test system: SauR/P_H16_RS13695 sulfonatoacetate biosensor (pEH157); test: as above
# Procedure: as §2
# [32] = test system: TtdR/P_H16_RS10665 tartrate biosensor (pEH083); test: as above
# Procedure: as §2
# [33] = test system: XdhR/P_H16_RS05055 xanthine biosensor (pEH154); test: as above
# Procedure: as §2
# [34] = test system: heterologous L-rhamnose-inducible system; test: as above
# Procedure: as §2
# [35] = test system: heterologous acrylate-inducible system; test: as above
# Procedure: as §2
# [36] = test system: heterologous cumate-inducible system; test: as above
# Procedure: as §2
# [37] = test system: heterologous itaconate-inducible system; test: as above
# Procedure: as §2
# 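Throughout, for relative induction of RFP reporter vs primary effector (background-corrected): RFP excited at 585 nm with emission read at 620 nm, culture medium blanks subtracted from fluorescence and absorbance prior to normalisation.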
smiles,measurement,setting,value
O=C(O)C1CCCC1 [cyclopentane-1-carboxylate],relative induction of RFP reporter,[1],9.44%
same,relative induction of RFP reporter,[2],0.014%
same,relative induction of RFP reporter,[3],0.298%
same,relative induction of RFP reporter,[4],-2.26%
same,relative induction of RFP reporter,[5],-1.83%
same,relative induction of RFP reporter,[6],-0.057%
same,relative induction of RFP reporter,[7],0.335%
same,relative induction of RFP reporter,[8],-0.00226%
same,relative induction of RFP reporter,[9],3.18%
same,relative induction of RFP reporter,[10],-0.184%
same,relative induction of RFP reporter,[11],-0.24%
same,relative induction of RFP reporter,[12],-0.439%
same,relative induction of RFP reporter,[13],0.584%
same,relative induction of RFP reporter,[14],1.99%
same,relative induction of RFP reporter,[15],0.428%
same,relative induction of RFP reporter,[16],-0.0145%
same,relative induction of RFP reporter,[17],0.409%
same,relative induction of RFP reporter,[18],7.83%
same,relative induction of RFP reporter,[19],0.259%
O=C(O)CCO [3-hydroxypropanoate],relative induction of RFP reporter,[20],-1.52%
same,relative induction of RFP reporter,[21],-0.0357%
same,relative induction of RFP reporter,[22],0.0132%
same,relative induction of RFP reporter,[23],-0.029%
same,relative induction of RFP reporter,[24],-8.81%
same,relative induction of RFP reporter,[25],-1.71%
same,relative induction of RFP reporter,[26],-0.172%
same,relative induction of RFP reporter,[27],0.0108%
same,relative induction of RFP reporter,[28],3.75%
same,relative induction of RFP reporter,[29],-0.224%
same,relative induction of RFP reporter,[30],-0.286%
same,relative induction of RFP reporter,[31],-0.00696%
same,relative induction of RFP reporter,[32],-0.346%
same,relative induction of RFP reporter,[33],-0.715%
same,relative induction of RFP reporter,[34],0.00446%
same,relative induction of RFP reporter,[35],2.83%
same,relative induction of RFP reporter,[36],-0.514%
same,relative induction of RFP reporter,[37],0.017%
Oc1ccccc1 [phenol],relative induction of RFP reporter,[1],-1.65%
same,relative induction of RFP reporter,[2],-0.0137%
same,relative induction of RFP reporter,[3],-0.0189%
same,relative induction of RFP reporter,[4],-3.17%
same,relative induction of RFP reporter,[5],-2.32%
same,relative induction of RFP reporter,[6],-0.39%
same,relative induction of RFP reporter,[7],-0.287%
same,relative induction of RFP reporter,[8],0.011%
same,relative induction of RFP reporter,[9],-1.38%
same,relative induction of RFP reporter,[10],-0.0887%
same,relative induction of RFP reporter,[11],-0.147%
same,relative induction of RFP reporter,[12],-0.522%
same,relative induction of RFP reporter,[13],0.0243%
same,relative induction of RFP reporter,[14],0.576%
same,relative induction of RFP reporter,[15],-0.78%
same,relative induction of RFP reporter,[16],-0.0073%
same,relative induction of RFP reporter,[17],-2.66%
same,relative induction of RFP reporter,[18],-1.14%
same,relative induction of RFP reporter,[19],-0.575%
C=CC(=O)O [acrylate],relative induction of RFP reporter,[20],-1.36%
same,relative induction of RFP reporter,[21],-0.0252%
same,relative induction of RFP reporter,[22],-0.281%
same,relative induction of RFP reporter,[23],0.00199%
same,relative induction of RFP reporter,[24],-7.94%
same,relative induction of RFP reporter,[25],0.12%
same,relative induction of RFP reporter,[26],-0.146%
same,relative induction of RFP reporter,[27],0.00921%
same,relative induction of RFP reporter,[29],-0.175%
same,relative induction of RFP reporter,[30],-0.587%
same,relative induction of RFP reporter,[31],0.114%
same,relative induction of RFP reporter,[32],-0.0524%
same,relative induction of RFP reporter,[33],-0.215%
same,relative induction of RFP reporter,[34],0.000569%
same,relative induction of RFP reporter,[36],0.803%
same,relative induction of RFP reporter,[37],0.117%
